# From PubChem BioAssay (NCATS)
# Results filed as inconclusive are left out. Values without a mark were called inactive. Active and inactive are the calls of the source. Calls come from the whole dose curve; as a rule, active = well fitted cell-killing curve with a large enough effect; inconclusive = small, poorly fitted or top-dose-only effect, or effect the other way; inactive = no such curve, though single readings can be large or run the other way.
# What was measured:
# [1] = Quantitative High-Throughput drug screen in 47 multiple myeloma cell lines against the NCATS MIPE library collection: KMS34_JCRB cell viability assay (AID 1918985); note: nearly all actives have a fitted effect of over 40% in size; note: potency is the fitted concentration of half-maximal effect
# Outline: (§1)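 Inhibition of viability over 48 h was scored by ATP content (CellTiter-Glo) in 500-cell wells. Zero and full viability were defined by media-only and DMSO-only wells.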
# [2] = Quantitative High-Throughput drug screen in 47 multiple myeloma cell lines against the NCATS MIPE library collection: OCIMY7_PLB cell viability assay (AID 1918987); note: nearly all actives have a fitted effect of over 65% in size; note: potency is the fitted concentration of half-maximal effect
# Outline: as §1
# [3] = Quantitative High-Throughput drug screen in 47 multiple myeloma cell lines against the NCATS MIPE library collection: OCIMY5_PLB cell viability assay (AID 1918988); note: nearly all actives have a fitted effect of over 65% in size; note: potency is the fitted concentration of half-maximal effect
# Outline: as §1
# [4] = Quantitative High-Throughput drug screen in 47 multiple myeloma cell lines against the NCATS MIPE library collection: SKMM1_PLB cell viability assay (AID 1919863); details: SKMM1 myeloma viability, CellTiter-Glo ATP, 48 h; viability: stronger effect = lower value; note: nearly all actives have a fitted effect of over 35% in size; note: potency is the fitted concentration of half-maximal effect; for viability: series mostly up to about 46 µM
# Outline: as §1
# [5] = Quantitative High-Throughput drug screen in 47 multiple myeloma cell lines against the NCATS MIPE library collection: U266_ATCC cell viability assay (AID 1919864); note: nearly all actives have a fitted effect of over 35% in size; note: potency is the fitted concentration of half-maximal effect
# Outline: as §1
# [6] = Quantitative High-Throughput drug screen in 47 multiple myeloma cell lines against the NCATS MIPE library collection: XG6_PLB cell viability assay (AID 1919865); note: nearly all actives have a fitted effect of over 40% in size; note: potency is the fitted concentration of half-maximal effect
# Outline: as §1
# [7] = Quantitative High-Throughput drug screen in 47 multiple myeloma cell lines against the NCATS MIPE library collection: L363_DSMZ cell viability assay (AID 1918984); note: nearly all actives have a fitted effect of over 40% in size; note: potency is the fitted concentration of half-maximal effect
# Outline: as §1
# [8] = Quantitative High-Throughput drug screen in 47 multiple myeloma cell lines against the NCATS MIPE library collection: OPM1_PLB cell viability assay (AID 1918989); note: nearly all actives have a fitted effect of over 40% in size; note: potency is the fitted concentration of half-maximal effect
# Outline: as §1
# [9] = Quantitative High-Throughput drug screen in 47 multiple myeloma cell lines against the NCATS MIPE library collection: KMS28PE_JCRB cell viability assay (AID 1918983); note: nearly all actives have a fitted effect of over 35% in size
# Outline: as §1
compound,measurement,setting,value
COC(=O)Nc1nc2ccc(C(=O)c3ccccc3)cc2[nH]1,Potency,[1],0.935 µM (active)
same,Potency,[2],0.418 µM (active)
same,Potency,[3],0.418 µM (active)
same,Potency,[4],0.332 µM (active)
same,Potency,[5],14.8 µM (active)
same,Potency,[6],0.418 µM (active)
CCN(C)C(=O)Oc1cccc([C@H](C)N(C)C)c1,Potency,[1],inactive
same,Potency,[3],inactive
CCOC(=O)[C@H](CCc1ccccc1)N[C@H]1CS[C@H](c2cccs2)CN(CC(=O)O)C1=O,Potency,[7],0.662 µM (active)
same,Potency,[1],10.5 µM (active)
same,Potency,[3],16.6 µM (active)
same,Potency,[4],14.8 µM (active)
same,Potency,[5],5.9 µM (active)
same,Potency,[6],2.35 µM (active)
C[C@@H]1C[C@H]2[C@@H]3CCC4=CC(=O)C=C[C@]4(C)[C@@]3(Cl)[C@@H](O)C[C@]2(C)[C@@]1(OC(=O)c1ccco1)C(=O)CCl,Potency,[2],9.35 µM (active)
same,Potency,[3],16.6 µM (active)
same,Potency,[5],9.35 µM (active)
same,Potency,[6],1.66 µM (active)
OCc1ccc(-c2nn(Cc3ccccc3)c3ccccc23)o1,Potency,[7],inactive
same,Potency,[1],inactive
same,Potency,[3],16.6 µM (active)
same,Potency,[8],18.7 µM (active)
same,Potency,[4],5.9 µM (active)
O=C(O)C1CCCN(CCC=C(c2ccccc2)c2ccccc2)C1 (configuration not stated),Potency,[1],inactive
same,Potency,[2],inactive
same,Potency,[3],inactive
same,viability,[4],122%
same,Potency,[6],inactive
COc1cnc(NS(=O)(=O)c2ccc(N)cc2)nc1,Potency,[1],inactive
same,Potency,[3],inactive
same,viability,[4],141%
same,Potency,[5],inactive
Cc1ccc(S(=O)(=O)N[C@@H](Cc2ccccc2)C(=O)CCl)cc1,Potency,[7],11.8 µM (active)
same,Potency,[1],20.9 µM (active)
same,Potency,[2],3.32 µM (active)
same,Potency,[3],7.43 µM (active)
same,Potency,[8],9.35 µM (active)
same,Potency,[4],18.7 µM (active)
same,Potency,[5],18.7 µM (active)
same,Potency,[6],14.8 µM (active)
CO[C@@]12[C@H](COC(N)=O)C3=C(C(=O)C(C)=C(N)C3=O)N1C[C@@H]1N[C@@H]12,Potency,[1],26.4 µM (active)
same,Potency,[2],18.7 µM (active)
same,Potency,[3],26.4 µM (active)
same,Potency,[8],26.4 µM (active)
same,Potency,[4],20.9 µM (active)
same,Potency,[5],20.9 µM (active)
CCn1cc(C(=O)O)c(=O)c2cc(F)c(N3CCNCC3)nc21,Potency,[7],inactive
same,Potency,[3],inactive
same,viability,[4],102%
same,Potency,[6],inactive
O[C@@H](CNC[C@H](O)[C@H]1CCc2cc(F)ccc2O1)[C@@H]1CCc2cc(F)ccc2O1,Potency,[7],16.6 µM (active)
same,Potency,[3],20.9 µM (active)
same,Potency,[8],26.4 µM (active)
same,Potency,[4],18.7 µM (active)
same,Potency,[5],26.4 µM (active)
same,Potency,[6],13.2 µM (active)
NC1(c2ccc(-c3nc4ccn5c(=O)[nH]nc5c4cc3-c3ccccc3)cc2)CCC1,Potency,[7],2.64 µM (active)
same,Potency,[1],9.35 µM (active)
same,Potency,[8],3.32 µM (active)
same,Potency,[4],7.43 µM (active)
same,Potency,[5],20.9 µM (active)
same,Potency,[6],20.9 µM (active)
COC(=O)Nc1nc2ccc(S(=O)c3ccccc3)cc2[nH]1 (configuration not stated),Potency,[1],23.5 µM (active)
same,Potency,[2],7.43 µM (active)
same,Potency,[3],16.6 µM (active)
same,Potency,[6],9.35 µM (active)
CC(=O)[C@H]1CC[C@H]2[C@@H]3CCC4=CC(=O)CC[C@]4(C)[C@H]3CC[C@]12C,Potency,[1],inactive
same,Potency,[8],8.33 µM (active)
CC1=C(C(=O)O)N2C(=O)[C@@H](NC(=O)C(N)c3ccccc3)[C@H]2SC1 (some centres not stated),Potency,[8],inactive
same,viability,[4],130%
same,Potency,[6],inactive
CC(C)C1CCC(C(=O)N[C@H](Cc2ccccc2)C(=O)O)CC1 (some centres not stated),Potency,[1],inactive
same,Potency,[8],inactive
same,Potency,[6],inactive
CCN[C@H]1C[C@H](C)S(=O)(=O)c2sc(S(N)(=O)=O)cc21,Potency,[7],inactive
same,Potency,[1],inactive
same,Potency,[3],inactive
same,Potency,[8],inactive
same,Potency,[5],inactive
O=C(O)CSCC(=O)NC1CCSC1=O (configuration not stated),Potency,[9],inactive
same,Potency,[8],inactive
same,viability,[4],130%
same,Potency,[6],inactive
CCCc1cc(C(N)=S)ccn1,Potency,[1],inactive
same,Potency,[2],inactive
same,Potency,[3],inactive
same,Potency,[8],inactive
same,Potency,[6],inactive
O=C(O)c1ccc(-n2nc(-c3ccccc3O)nc2-c2ccccc2O)cc1,Potency,[8],23.5 µM (active)
same,Potency,[6],20.9 µM (active)
COc1cc2c(Nc3ccc(Br)cc3F)ncnc2cc1OCC1CCN(C)CC1,Potency,[3],18.7 µM (active)
same,Potency,[8],6.62 µM (active)
same,Potency,[5],20.9 µM (active)
same,Potency,[6],7.43 µM (active)
CCOC(=O)c1ccc(C#Cc2ccc3c(c2)C(C)(C)CCS3)nc1,Potency,[7],inactive
same,Potency,[1],inactive
same,viability,[4],115%
Cc1cccc(Nc2ccncc2S(=O)(=O)NC(=O)NC(C)C)c1,Potency,[1],inactive
same,Potency,[3],0.0013 µM (active)
same,Potency,[8],inactive
same,Potency,[5],inactive
same,Potency,[6],inactive
CC1=CC(=O)c2ccccc2C1=O,Potency,[2],33.2 µM (active)
same,Potency,[3],16.6 µM (active)
same,Potency,[4],16.6 µM (active)
same,Potency,[5],18.7 µM (active)
same,Potency,[6],14.8 µM (active)
